Results from PubChem BioAssay (NCI).
The panel holds about 83,000 compounds, 20% with a hit somewhere; the sample as a whole holds those more often.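 Compound tested at a single concentration for 48 hours in 96-well plates; a percent growth value below 10 was scored as active.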 Activity calls are given as the source filed them.

Assays:
Experiment in all cases: NCI-60 one-dose screen, 48 h (100 = growth as untreated, 0 = no growth, -100 = all killed)
Details in all cases: 10 µM unless noted
[1] = system: HCT-15 colon
[2] = system: HT29 colon
[3] = system: SNB-75 CNS
[4] = system: SNB-19 CNS
[5] = system: U251 CNS
[6] = system: PC-3 prostate
[7] = system: SK-MEL-5 melanoma
[8] = system: UACC-62 melanoma
[9] = system: LOX IMVI melanoma
[10] = system: SK-MEL-28 melanoma
[11] = system: SK-MEL-2 melanoma
[12] = system: SN12C renal
[13] = system: UO-31 renal
[14] = system: TK-10 renal
[15] = system: ACHN renal
[16] = system: CAKI-1 renal
[17] = system: A498 renal
[18] = system: CCRF-CEM leukemia
[19] = system: MOLT-4 leukemia
[20] = system: EKVX NSCLC

Measured: growth

O=C(c1ccccc1)c1ccc(Cl)c([N+](=O)[O-])c1
active: [13] -87.9% | [16] -2.29%
inactive: [1] 90% | [2] 83% | [3] 87.7% | [4] 98.5% | [5] 97.1% | [6] 90.2% | [7] 101% | [8] 93.2% | [9] 37.1% | [10] 96.8% | [11] 95.3% | [12] 97% | [14] 107% | [15] 98.2% | [17] 57.1% | [18] 13.5% | [19] 11.9%

Cc1csc(NC(=O)c2sc3nc(-c4cccs4)ccc3c2N)n1
inactive: [1] 102% | [2] 102% | [3] 102% | [4] 112% | [5] 91.3% | [6] 82.6% | [7] 92.2% | [8] 98.2% | [9] 95.1% | [10] 115% | [11] 87.2% | [12] 98% | [13] 88% | [14] 118% | [15] 110% | [16] 102% | [17] 77.3% | [18] 70.3% | [19] 57.6%

O=C(O)c1ccc(CO)o1
inactive: [1] 103% | [2] 106% | [3] 90.7% | [4] 103% | [5] 91.8% | [6] 105% | [7] 107% | [8] 101% | [9] 109% | [10] 103% | [11] 92.3% | [12] 104% | [13] 97.7% | [14] 103% | [15] 105% | [16] 102% | [17] 114% | [18] 106% | [19] 100%

C=C(Cl)COC(=O)C(C)(C)O
inactive: [1] 102% | [2] 92.8% | [3] 84.6% | [4] 105% | [5] 100% | [6] 92.8% | [7] 106% | [8] 111% | [9] 94.8% | [10] 97.7% | [11] 92.9% | [12] 107% | [13] 92.7% | [14] 89.5% | [15] 105% | [16] 94.6% | [17] 94.1% | [18] 92.6% | [19] 97.1%

O=C(Nc1ccc(N2CCCCC2)c(Cl)c1)c1ccc(Br)o1
active: [7] -96.8% | [8] -40.2% | [9] 2.04%
inactive: [1] 61.1% | [2] 73.7% | [3] 60.7% | [4] 78.3% | [5] 68.5% | [6] 58% | [10] 39.6% | [11] 91.9% | [12] 80.6% | [13] 51.5% | [14] 102% | [15] 64.3% | [16] 94.8% | [17] 102% | [18] 74.9% | [19] 75.4%

CCC(=O)OC1=C(C)SC2=NC(c3ccc(Cl)c(Cl)c3)=CC(c3cc(OC)c(OC)c(OC)c3)N21 (configuration not stated)
inactive: [1] 89.8% | [2] 103% | [3] 76.9% | [4] 94.5% | [5] 95.9% | [6] 91.8% | [7] 98.7% | [8] 87.8% | [9] 99.6% | [10] 104% | [11] 107% | [12] 95.3% | [13] 82.1% | [14] 133% | [15] 102% | [16] 87.8% | [17] 116% | [18] 90.7% | [19] 99.3%

CCCCCCCSc1ccc(C(=O)O)cc1
inactive: [1] 111% | [2] 112% | [3] 71.2% | [4] 95.4% | [5] 95.1% | [6] 99.9% | [7] 108% | [8] 98.6% | [9] 103% | [10] 105% | [11] 103% | [12] 93.2% | [13] 84% | [14] 105% | [15] 94.6% | [16] 103% | [17] 97.5% | [18] 91.5% | [19] 106%

Fc1ccc(Nc2nc(Nc3ccc(-c4nc5ccccc5[nH]4)cc3)c3cn[nH]c3n2)cc1
active: [1] -41.2% | [2] -8.84% | [9] -64.6%
inactive: [3] 83.3% | [4] 87.6% | [5] 33.5% | [6] 76.6% | [7] 78.8% | [8] 84.9% | [10] 51.7% | [11] 92.8% | [20] 72.4% | [13] 79.8% | [15] 78.9% | [16] 89.7% | [17] 101% | [18] 31.9% | [19] 21.6%

Cc1nc(C)c(-c2nn3c(-c4cccc(F)c4)nnc3s2)s1
inactive: [1] 101% | [2] 86.6% | [3] 113% | [4] 93.6% | [5] 93.5% | [6] 89.3% | [7] 92.8% | [8] 96% | [9] 99.9% | [10] 119% | [11] 102% | [12] 97.6% | [13] 83.9% | [14] 77.6% | [15] 117% | [16] 103% | [17] 67.5% | [18] 90.4% | [19] 87%

C[C@@H](C[C@H](CCOCc1cccnc1)c1ccccc1)c1cc2ccccc2o1
inactive: [1] 91.1% | [2] 78.1% | [3] 85.6% | [4] 94.2% | [5] 93.6% | [6] 75.6% | [7] 98.4% | [8] 81.2% | [9] 95.8% | [10] 102% | [11] 89.7% | [12] 95.1% | [13] 75.9% | [14] 95.3% | [15] 93.1% | [16] 77.6% | [17] 101% | [18] 94.1% | [19] 84.1%

COc1ccc(NC(=O)C(=O)c2c[nH]c3ccc(F)cc23)cc1
inactive: [1] 99.2% | [2] 88.4% | [3] 99.7% | [4] 104% | [5] 91% | [6] 91.5% | [7] 97.4% | [8] 99.3% | [9] 105% | [10] 109% | [11] 106% | [12] 98.9% | [13] 96.4% | [14] 132% | [15] 93.8% | [16] 93.1% | [17] 65.8% | [18] 97.8% | [19] 90.8%

CSc1nc2sc3cc(Cl)ccc3n2c(=N)c1C#N
inactive: [1] 94.7% | [2] 33% | [3] 26% | [4] 81.8% | [5] 89.4% | [6] 66.4% | [7] 45.2% | [8] 59.4% | [9] 86.8% | [10] 41.9% | [11] 87.3% | [20] 81.9% | [13] 75.2% | [15] 78.9% | [16] 69.9% | [17] 98% | [18] 88.6% | [19] 15.7%

Nc1c(C(=O)c2ccc(Cl)s2)sc2nc3c(cc12)CCCC3
inactive: [1] 107% | [2] 94.2% | [3] 103% | [4] 105% | [5] 97.8% | [6] 88.4% | [7] 96.8% | [8] 106% | [9] 96.8% | [10] 119% | [11] 105% | [12] 94.4% | [13] 81.2% | [14] 151% | [15] 112% | [16] 87% | [17] 72% | [18] 99.9% | [19] 99.5%

COc1ccc(/C(C)=N/NS(=O)(=O)c2ccc(C)cc2)cc1OC
inactive: [1] 103% | [2] 109% | [3] 108% | [4] 107% | [5] 99.6% | [6] 91.6% | [7] 103% | [8] 105% | [9] 93.1% | [10] 123% | [11] 122% | [12] 109% | [13] 103% | [14] 104% | [15] 103% | [16] 90.4% | [17] 87.2% | [18] 102% | [19] 98.2%

CCCCNC(=O)NS(=O)(=O)c1ccc(N2N=C(c3ccc(C)cc3C)CC2c2ccc(N(C)C)cc2)cc1 (configuration not stated)
inactive: [1] 35.3% | [2] 62% | [3] 75.4% | [4] 75.6% | [5] 37% | [6] 38% | [7] 47% | [8] 54.8% | [9] 52.2% | [10] 45.5% | [11] 78% | [12] 59.4% | [13] 51.4% | [14] 83% | [15] 48.6% | [16] 63% | [17] 62.6% | [18] 43.3% | [19] 48.4%

CCOC(=O)c1sc2ccc(NCc3nc[nH]c3C)cc2c1NC(=O)c1cc(OC)c(OC)c(OC)c1
inactive: [1] 92.7% | [2] 88.9% | [3] 92.8% | [4] 93% | [5] 92.3% | [6] 85% | [7] 96.9% | [8] 92.9% | [9] 67.9% | [10] 83% | [11] 84.1% | [12] 87.5% | [13] 70.4% | [14] 150% | [15] 65.1% | [16] 96% | [17] 101% | [18] 52.2% | [19] 88.2%
